In PubChem BioAssay AID1780 (National Center for Advancing Translational Sciences (NCATS), 2009):
Activity calls are given as the source filed them. The call rests on the fitted dose curve; in most records, active means well fitted curve in the direction sought with a large enough effect; inactive means no such curve, though single readings can be large or run the other way.

These compounds were tested against Pyruvate kinase PKM (Homo sapiens) (UniProt P14618) (assay: Confirmation Concentration-Response Assay for Activators of Human Muscle isoform 1 Pyruvate Kinase). Details: purified hPK-M1, Kinase-Glo ATP luminescence, 1 h; series mostly up to 57.5 µM; activity change, positive = activation: at the top concentration.
Pyruvate kinase PKM (Homo sapiens), sequence (P14618 whole entry, looked up, canonical isoform): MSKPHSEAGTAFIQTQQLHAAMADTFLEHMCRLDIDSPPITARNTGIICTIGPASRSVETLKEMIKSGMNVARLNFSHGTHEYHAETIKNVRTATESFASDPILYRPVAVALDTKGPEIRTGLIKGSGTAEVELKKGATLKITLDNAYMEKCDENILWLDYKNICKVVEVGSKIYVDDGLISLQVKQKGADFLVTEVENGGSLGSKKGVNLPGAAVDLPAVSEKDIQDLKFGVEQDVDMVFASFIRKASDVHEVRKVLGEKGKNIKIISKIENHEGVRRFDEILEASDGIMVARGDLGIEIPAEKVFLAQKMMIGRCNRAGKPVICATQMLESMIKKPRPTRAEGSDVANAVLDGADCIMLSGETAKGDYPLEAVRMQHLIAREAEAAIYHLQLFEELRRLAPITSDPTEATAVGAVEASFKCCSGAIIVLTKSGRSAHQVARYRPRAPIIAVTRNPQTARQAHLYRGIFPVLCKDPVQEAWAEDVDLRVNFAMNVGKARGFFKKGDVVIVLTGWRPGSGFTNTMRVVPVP
Description: Confirmatory assay NIH Chemical Genomics Center [NCGC] Matthew G. Vander Heiden, M.D., Ph.D. [Harvard Medical School, 77 Avenue Louis Pasteur, Boston, MA 02115] NCGC Assay Overview: Human pyruvate kinase […] (hPK-M1) enzyme was supplied as a highly purified (>95% pure) preparation from Harvard Medical School and assayed for its ability to generate ATP from ADP using phosphoenolpyruvate (PEP) as a substrate. ATP generation was detected in a coupled reaction by luciferase-mediated luminescence, an ATP-dependent process. Pyruvate kinase substrates, PEP and ADP, were present in the assay at Km and approximately 10-fold below Km respectively. The enzyme was assayed at an intermediate level of activity to screen for both inhibitors and activators.
NCGC Assay Protocol Summary for M1-isoform: Three uL of substrate mix (at r.t.) in assay buffer (50 mM Imidazole pH7.2, 50 mM KCl, 7 mM MgCl2, 0.01% Tween 20, 0.05% BSA) was dispensed into white solid bottom 1,536 well microtiter plates so that the final concentrations of substrates in the assay were 0.1 mM ADP and 0.5 mM PEP. 23 nL of compound were delivered by a pin tool and 1 uL of enzyme mix (final concentration of 1 nM) in assay buffer (4 degree Celsius) was added. Plates were incubated at room temperature for 1 hour. Two uL of detection mix (Kinase-Glo, Promega; at 4 degree Celsius protected from light) was added and luminescence read by a ViewLux (Perkin Elmer) at 1 second exposure/plate. Data were normalized to the uninhibited (row 31). Additionally, a no enzyme and 5-fold enzyme control was dispensed in row 32, split equally between the two conditions.

Activity change, positive = activation, inactive:
Cn1c2cc(CO)sc2c2cnn(Cc3ccccc3F)c(=O)c21 -7.43%
Cc1cc2c(s1)c1cnn(Cc3cccc(F)c3)c(=O)c1n2C 1.98%
Cc1cc2c(s1)c1cnn(Cc3c(F)cccc3Cl)c(=O)c1n2C 9.06%
COc1cccc(S(=O)(=O)N2CCN(S(=O)(=O)c3ccc4c(c3)OCCO4)CC2)c1 6.37%
Cc1cc2c(s1)c1cnn(Cc3ccc(C(F)(F)F)cc3)c(=O)c1n2C 0.64%
O=C(c1c(F)cccc1F)N1CCN(S(=O)(=O)c2ccc3c(c2)OCCO3)CC1 11.3%
CC(O)c1cc2c(s1)c1cnn(Cc3ccccc3F)c(=O)c1n2C (centres undefined) 9.37%
O=S(=O)(NCC1CN(S(=O)(=O)c2c(F)cccc2F)C1)c1ccc2c(c1)OCCO2 -4.42%
Cc1ccc(Cn2ncc3c4sc(C)cc4n(C)c3c2=O)cc1 -1.9%
O=S(=O)(NC1CCN(S(=O)(=O)c2c(F)cccc2F)CC1)c1ccc2c(c1)OCCO2 7.34%
Cc1cc2c(s1)c1cnn(Cc3ccccc3Cl)c(=O)c1n2C 0.414%
O=S(=O)(c1ccc2c(c1)OCCO2)N1CCN(S(=O)(=O)c2ccc(F)cc2F)CC1 10.3%
O=S(=O)(NC1CCN(S(=O)(=O)c2c(F)cccc2F)C1)c1ccc2c(c1)OCCO2 (centres undefined) -3.63%
COc1ccc(Cn2ncc3c4sc(C)cc4n(C)c3c2=O)cc1 -0.115%
CCn1c2cc(C)sc2c2cnn(Cc3ccccc3F)c(=O)c21 2.24%
O=S(=O)(c1ccc(Cl)cc1)N1CCN(S(=O)(=O)c2ccc3c(c2)OCCO3)CC1 8%
COC(=O)c1cc2c(s1)c1cnn(Cc3ccccc3F)c(=O)c1n2C -6.84% [at 28.7 µM]
O=S(=O)(NCCNS(=O)(=O)c1c(F)cccc1F)c1ccc2c(c1)OCCO2 -6.07%

outcome, inactive:
CN1CCOc2ccc(S(=O)(=O)N3CCN(S(=O)(=O)c4c(F)cccc4F)CC3)cc21
